Screens deposited in PubChem by National Center for Advancing Translational Sciences (NCATS).
This is a sample that favours compounds with a hit; in the whole collection about 8.7% have one here.
Sfp inh: inhibitors of Bacillus subtilis Sfp phosphopantetheinyl transferase | 3.5% of 310,000 active | Q9F4F7 | Potency, µM, for the others: largest response in the series, negative = inhibition, usual class: inhibitors | Biochemical Sfp PPTase activity, qHTS | AID 1490;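 note: the enzyme is Sfp with the accession as filed and its product quenches rhodamine fluorescence; 0% = enzyme reaction without inhibitor and -100% = no enzyme wells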
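Buffer: 50 mM Hepes-Na pH 7.6, 10 mM MgCl2, 0.01% Nonidet P-40, 0.01% BSA. Enzyme 15 nM, pre-exposed to compound 15 min; substrates then added and fluorescence change tracked over 30 min.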
G9a block: blocks human histone lysine methyltransferase G9a; Q96KQ7; G9a H3K9 monomethylation, AlphaScreen, 2 h; Potency, µM (top dose mostly 102 µM), for the others: top-dose activity, negative = inhibition, usual class: inhibitors; 8.8% of 350,000 active; note: % is set by controls: 0 for no effect and ±100 for the full control effect; nearly all actives have a fitted effect of over 75% in size
Target sequence (Q96KQ7 913-1193 limits assumed): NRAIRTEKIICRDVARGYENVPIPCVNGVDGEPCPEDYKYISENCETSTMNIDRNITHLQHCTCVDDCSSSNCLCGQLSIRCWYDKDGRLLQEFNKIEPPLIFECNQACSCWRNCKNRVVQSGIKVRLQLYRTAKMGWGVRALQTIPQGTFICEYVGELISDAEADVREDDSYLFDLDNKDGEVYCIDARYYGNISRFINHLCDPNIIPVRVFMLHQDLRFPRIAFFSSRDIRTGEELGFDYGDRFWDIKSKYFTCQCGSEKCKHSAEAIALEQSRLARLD
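Quantitative HTS format: methyltransferase activity on a biotin-tagged H3K9 peptide is measured by AlphaScreen, using a rabbit anti-monomethyl-H3K9 antibody with streptavidin donor and anti-IgG acceptor beads. Final levels are 20 nM enzyme, 500 nM peptide, 20 uM SAM; 2 h RT.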
JMJD2A Tudor inh: blocks the human JMJD2A Tudor domain; AlphaScreen JMJD2A-Tudor / H3K4me3 peptide binding; Potency, µM (highest dose often 114 µM), inactives show at the top dose activity change, negative = inhibition, actives largely listed as inhibitors; AID 504339; O75164; 4.4% of 390,000 active; note: % is set by controls: 0 for no effect and ±100 for the full control effect; nearly all actives have a fitted effect of over 50% in size
BAZ2B block: blocks human BAZ2B; AlphaScreen BAZ2B-H3K14Ac peptide displacement; Potency, µM (highest dose often 114 µM), for inactives: at the highest dose activity change, negative = inhibition, usual class: inhibitors; 4.4% of 360,000 active; note: % is set by controls: 0 for no effect and ±100 for the full control effect; nearly all actives have a fitted effect of over 60% in size
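BAZ2B (50 nM) with biotin-H3(5-23)K14Ac peptide (50 nM) in PBS pH 7.4, 0.01% Tween-20, preformed 30 min, then compound 30 min at room temperature; top concentration 110uM. AlphaScreen streptavidin donor/nickel chelate acceptor beads (10 ug/mL final), 20 min dark, signal read.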
ALOX12 inh: blocks human arachidonate 12S-lipoxygenase. 1.1% of 580,000 active. P18054. AID 1671190. purified 12hLO, xylenol orange hydroperoxide absorbance. Potency, µM (highest dose often 108 µM), for inactives: at the top dose activity change, negative = inhibition, usual class: inhibitors; note: % is set by controls: 0 for no effect and ±100 for the full control effect
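Purified human 12hLO (150 nM final) in 25 mM Hepes, 0.01% Triton X-100, pH 7.0 was preincubated 15 min at room temperature with compound. Then 40 uM arachidonic acid was added, 30 min. Hydroperoxide was read by Fe-XO absorbance ratio 573/405 nm.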
HP1b binding inh: blocks HP1-beta chromodomain binding to methylated histone tails. Potency, µM (series often up to 114 µM), without a hit: at the top dose activity change, negative = inhibition, actives largely listed as inhibitors. AlphaScreen HP1-beta / biotin-H3K9me3 peptide binding. P83916. AID 540317. 0.56% of 390,000 active; note: nearly all actives have a fitted effect of over 70% in size
Target sequence (P83916 whole entry, looked up): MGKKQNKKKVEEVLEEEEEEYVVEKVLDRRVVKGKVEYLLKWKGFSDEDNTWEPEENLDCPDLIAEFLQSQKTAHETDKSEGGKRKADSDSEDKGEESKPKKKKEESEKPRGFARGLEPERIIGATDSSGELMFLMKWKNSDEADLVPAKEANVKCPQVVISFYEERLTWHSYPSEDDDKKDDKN
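AlphaScreen: HP1-beta (50 nM) preformed 30 min with biotin-H3(1-18)K9me3 peptide (50 nM) in PBS pH 7.4, 0.01% Tween-20. Compound added for 30 min at RT, then streptavidin donor/nickel chelate acceptor beads (10 ug/mL) for 30 min.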
An asterisk follows results filed as active; ? = inconclusive; · = no result shown; ! = not active in a repeat; [ ] = remark or other dose. Calls come from the whole dose curve; as a rule, active = well fitted curve in the direction sought with a large enough effect; inconclusive = small, poorly fitted or top-dose-only effect, or another doubt; inactive = no such curve, though single readings can be large; an effect the other way counts as inactive or inconclusive. Potency is the fitted concentration of half-maximal effect.

SMILES | Sfp inh | G9a block | JMJD2A Tudor inh | BAZ2B block | ALOX12 inh | HP1b binding inh
Cn1c(=O)c2c(nc(Cl)n2Cc2ccc(Cl)cc2)n(C)c1=O | · | · | · | · | -26.6% | ·
O=C1/C(=C\c2ccc(Br)o2)Cc2ccccc21 | -19.2% | ? | ? | ? | ? | -5.3%
COc1cc(OC)cc(C(=O)Oc2c(CN3CCOCC3)cc(Cl)c3cccnc23)c1 | -9.3% | -29.9% | -29.9% | 22.4µM* | 19.8% | 26.2%
Cc1ccc(N(Cc2cc3ccccc3[nH]c2=O)C(=O)c2ccco2)c(C)c1 | -8.7% | -8.5%[12.7 µM] | -28.3% | -11.8% | 5.1% | 0.9%
COc1ccc(Nc2nc3ccccc3nc2NS(=O)(=O)c2ccc(F)cc2)cc1 | · | · | · | · | -6.8% | ·
CCOC(=O)c1c(NC(=O)C2COc3ccccc3O2)sc(C(C)=O)c1C (centres undefined) | 4.6% | 50.1µM* | -14.0% | 3.6% | -27.6% | -17.4%
O=C(O)c1cccc(NC(=O)c2cn(-c3ccccc3)nc2-c2ccc([N+](=O)[O-])cc2)c1 | 0.4% | · | -27.5% | ? | 1.8% | -2.4%
COc1ccc(Nc2cnc3ccc(-c4ccc(OC)c(OC)c4)nn23)cc1 | · | · | · | · | 5.5%[176 µM] | ·
Cc1cccc(C(=O)N2CCC(N3C(=O)C4(CCCC4)C3c3scnc3C)CC2)c1 (centres undefined) | · | · | · | · | 22.0% | ·
Cc1ccc2c(c1)N1C(=O)OC[C@@H]1CCN(Cc1ccccn1)C2 | · | · | · | · | 38.1%[176 µM] | ·
NS(=O)(=O)c1ccc(N/N=C/C2CCCCC2)c([N+](=O)[O-])c1 | · | · | · | · | 33.4% | ·
O=C(/C=C/c1cccc(Cl)c1)c1ccc([N+](=O)[O-])o1 | · | ? | ? | 10µM* | ? | -10.5%
Cc1ccc2oc(C(=O)N(Cc3ccc(N(C)C)cc3)C3CCS(=O)(=O)C3)c(C)c2c1 (centres undefined) | 3.7% | 25.1µM* | 20µM* | 11.2µM* | 3.4% | ?
CC1(C)CC(=O)C2=C(C1)OC(N)=C(C#N)C21CCN(C(=O)OCc2ccccc2)CC1 | -3.3% | -32.9%[2.33 µM] | -23.3% | 10.5% | 8.7% | 3.6%
COc1ccc(C(=O)C=Cc2ccc(OCc3ccccc3)c(OC)c2)cc1OC | · | · | · | · | -21.7% | ·
COc1ccc(-n2c(CCc3ccccc3)nnc2SCC(=O)c2ccccc2)cc1 | ? | 8.91µM* | -35.2% | -36.8% | -13.8% | 0.0%
COc1ccc2nc(NNC(=O)c3cc(=O)c4ccccc4o3)sc2c1 | 12.6µM* | 8.91µM* | 56.2µM* | 50.1µM* | ? | ?
Cc1ccc2cc(CN(C(=O)c3cccc(Cl)c3)c3ccccc3)c(=O)[nH]c2c1 | · | -2.9%[59 µM] | -6.2% | -2.5% | -9.6% | 38.0%
COc1ccc(N2CCN(c3ncnc4c3cnn4C)CC2)cc1 | · | 14.1µM* | -34.3% | -17.6% | -21.1% | 22.9%
COc1ccc(-c2ccc3c(c2)C(=O)N2CC[C@H](NC(=O)CSC)[C@H]2C(=O)N3)c(OC)c1 | · | · | · | · | -7.5% | ·
COc1ccc(C=C2c3ccccc3C(=O)c3ccccc32)c(OC)c1 | -4.9% | 28.2µM* | · | 12.6µM* | ? | ·
O[C@@H]1C[C@@H](c2nc(-c3ccncc3)no2)N(Cc2ccccc2)C1 | · | · | · | · | 28.4%[176 µM] | ·
CCSc1nc(C)cc(C(F)(F)F)c1C#N | · | · | · | · | -6.9% | ·
CC(C)(C)OC(=O)N1CCC[C@H]1C(=O)N/N=C/c1cccc2cccnc12 | 44.7µM* | 3.5% | -14.8% | ? | 8.0% | 34.4%
COc1ccc(C2c3ccc4ccccc4c3Oc3ncn4nc(Cc5ccccc5)nc4c32)cc1OC (centres undefined) | 1.8% | 7.08µM* | -4.8% | -8.5% | 12.1% | 8.7%
SMILES | Sfp inh | G9a block | JMJD2A Tudor inh | BAZ2B block | ALOX12 inh | HP1b binding inh
Cc1ccc(-c2nnc(-c3ccccc3Br)o2)cc1 | 8.9% | 21.0%[0.501 µM] | 111.0% | 60.5% | 17.2% | 99.5%
CCOc1ccc2oc(=O)cc(-c3cc4ccccc4o3)c2c1 | · | · | · | · | 9.9% | ·
CCOC(=O)N1CCN(c2cc(=O)n(-c3ccc(C)cc3)c(=O)[nH]2)CC1 | -10.1% | 50.1µM* | -3.5% | · | 9.5% | 2.9%
COc1ccc2cc(C(c3nnnn3Cc3ccc(F)cc3)N3CCCCCC3)c(=O)[nH]c2c1 (centres undefined) | 17.8µM* | ? | -25.6% | 42.2% | ? | 29.3%
COc1ccc2c(C)c(C(=O)N3CCC(c4nc(C(C)C)no4)CC3)oc2c1 | · | · | · | · | 39.4% | ·
CC(=O)N1CCC(C(=O)NCc2ncc(-c3ccccc3)o2)CC1 | · | · | · | · | 63.1% | ·
Cc1cc(SCC(=O)NC2(C)CCS(=O)(=O)C2)nc2c(C)cccc12 (centres undefined) | · | · | · | · | 1.1% | ·
Cc1cc(N2CCC(C)CC2)nc2cccc(O)c12 | 15.2% | 50.1µM* | ? | -28.8% | ? | -2.6%
O=C(CSc1cccc2cccnc12)OCC(=O)c1ccccc1 | 9.4% | 16.1% | 35.5µM* | 1.4%[57.1 µM] | -6.0% | -5.9%
CC(C)(C)NC(=O)C(=O)NCc1ccccn1 | 11.6% | 4.9% | -18.6% | -17.0% | 19.2% | 18.8%
OCCN(Cc1cccnc1)Cc1ccccn1 | · | · | 50.1µM* | · | 1.7% | 43.1%
O=C(Nc1ccc(SC2CCCC2)cc1)C1CC1 | · | · | · | · | 6.4% | ·
N.N.O=C(O)C1(C(=O)O)CCC1.[Pt] | -102.6% | 0.631µM* | · | · | · | ·
COc1ccc(N2C(=O)CCC2(C)C(=O)NC2CCCC2)c(OC)c1 (centres undefined) | · | · | · | · | 11.7% | ·
OCc1cccc(-c2csc(C(O)c3ccccc3)n2)c1 (centres undefined) | · | · | · | · | -0.4% | ·
